Inconclusive results are not listed. Active and inactive are the calls of the source. Calls follow the shape of the dose curve; as a rule, active = well fitted curve in the direction sought with a large enough effect; inconclusive = small, poorly fitted or top-dose-only effect, or another doubt; inactive = no such curve, though single readings can be large or run the other way.
Tested on: 4-diphosphocytidyl-2-C-methyl-D-erythritol kinase IspE (bacterial, species not stated)
Experiment: Confirmatory Assay for Inhibitors of Human Galactokinase (GALK): CDP-Me assay counterscreen
Text: NIH Molecular Libraries Probe Production Centers Network [MLPCN] NIH Chemical Genomics Center [NCGC] MLPCN Grant: R03 MH085689-01 Assay Submitter (PI): Kent Lai (University of Utah School of Medicine, 50 N Mario Capecchi Drive, Salt Lake City, UT 84132) NCGC Assay Overview The GHMP kinase family is a unique class of important enzymes that plays an essential role in many metabolic processes. It contains more than 170 protein members among which are the galactokinase (GALK) and the CMK enzymes. GALK plays a crucial role in galactose processing and is a potential therapeutic target for Classic Galactosemia (OMIM: 230400). CMK is involved for the non-mevalonate synthesis of isoprenoids precursors and natural products like sterols or ubiquinones which are important to many biological functions. […]
NCGC Assay Protocol Summary: Three uL/well of substrate solution (15 uM ATP, 30 uM CDP-ME, 20 mM HEPES pH8.0, 5 mM MgCl2, 40 mM KCl, 1 mM DTT, 0.01% BSA final concentration) was dispensed into 1536-well, assay plates (Greiner, solid white medium-binding plates) with Aurora Discovery BioRAPTR Flying Reagent Dispenser (FRD; Beckton-Dickenson). […] After 1 min, luminescence was detected with the ViewLux plate reader (Perkin Elmer, Waltham, MA) using a 1 sec exposure time and 2x binning settings.

Compound | outcome
COCCCn1c(N)c(C(=O)NCc2ccco2)c2nc3ccccc3nc21 | inactive
O=C1NC(=S)N(Cc2ccco2)C(=O)/C1=C\c1cccs1 | inactive
